The target in test [1] is human Protein Tyrosine Phosphatase Non-receptor Type 4 (PTPN4), PTPN4 (gene 5775) (UniProt P29074). Description: NVS_ENZ_hPTPN4: NovaScreen (NVS) Enzymatic Assay for human Protein Tyrosine Phosphatase Non-receptor Type 4 (PTPN4) (AID 2283208). The procedure, abridged: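 Screened in duplicate at 25 uM, with hits then titrated to a top concentration of 50 uM. Recombinant Sf9-derived PTPN4 turnover was read by fluorescence with electrophoretic separation, 1.33 h after compound addition. DMSO served as baseline.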

Test [2] has as its target human Sirtuin 1 (SIRT1), SIRT1 (gene 23411) (UniProt Q96EB6). The test is described as follows: NVS_ENZ_hSIRT1: NovaScreen (NVS) Enzymatic Assay for human Sirtuin 1 (SIRT1) (AID 2283219). In short, it runs like this:
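Cell-free recombinant SIRT1 with a fluorescent substrate; substrate and product separated by electrophoretic mobility shift and read by fluorescence intensity, 1 h after dosing. Primary screen at 25 uM in duplicate; hits re-run in concentration-response up to 50 uM, relative to DMSO.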

Test [3] has as its target human SRC Proto-Oncogene, Non-receptor Tyrosine Kinase (SRC), SRC (gene 6714) (UniProt P12931). Description: NVS_ENZ_hSRC: NovaScreen (NVS) Enzymatic Assay for human SRC Proto-Oncogene, Non-receptor Tyrosine Kinase (SRC) (AID 2283223). The procedure, abridged:
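Compounds passing 30% inhibition at 25 uM (duplicate) were titrated to a top concentration of 50 uM. Enzyme activity read by fluorescence with mobility-shift substrate/product separation after 1 h; DMSO baseline.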

In test [4] the target is human Tropomyosin Receptor Kinase A (TRKA), NTRK1 (gene 4914) (UniProt P04629). The test is described as follows: NVS_ENZ_hTrkA: NovaScreen (NVS) Enzymatic Assay for human Tropomyosin Receptor Kinase A (TRKA) (AID 2283224). In short, it runs like this:
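Compounds were screened at 25 uM in duplicate, then concentration series to a 50 uM top for those meeting threshold (e.g. 30% inhibition). Enzyme was recombinant human TrkA, incubated 1 h. Product formation was quantified by fluorescence after mobility-shift separation.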

Test [5] addresses human Vascular Endothelial Growth Factor Receptor 3 (VEGFR3), FLT4 (gene 2324) (UniProt P35916). The test is described as follows: NVS_ENZ_hVEGFR3: NovaScreen (NVS) Enzymatic Assay for human Vascular Endothelial Growth Factor Receptor 3 (VEGFR3) (AID 2283229). The procedure, abridged: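 Chemicals first run in duplicate at 25 uM, with actives re-tested in concentration series to a top of 50 uM. Recombinant VEGFR3 activity measured after 1 h via fluorescence with mobility-shift product separation; inhibition fitted relative to DMSO.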

For test [6], the target named is human Protein Tyrosine Phosphatase Receptor Type F (PTPRF), PTPRF (gene 5792) (UniProt P10586). Description: NVS_ENZ_hPTPRF: NovaScreen (NVS) Enzymatic Assay for human Protein Tyrosine Phosphatase Receptor Type F (PTPRF) (AID 2283213). In short, it runs like this:
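Cell-free fluorescence enzyme assay with recombinant protein and substrate; product separated by electrophoretic mobility shift. Read 1 h after dosing, single 25 uM duplicate screen, then concentration-response up to 50 uM; loss of signal vs DMSO.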

Test [7] has as its target human Raf-1 Proto-Oncogene, serine/threonine Kinase (RAF1), RAF1 (gene 5894) (UniProt P04049). Description: NVS_ENZ_hRAF1: NovaScreen (NVS) Enzymatic Assay for human Raf-1 Proto-Oncogene, serine/threonine Kinase (RAF1) (AID 2283216). In short, it runs like this: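 Single-point screening at 25 uM (duplicate), followed by singleton concentration-response to 50 uM maximum for chemicals exceeding threshold. Enzyme activity from fluorescent substrate-product mobility-shift separation after 1 h, relative to DMSO.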

Test [8] deals with human Sirtuin 2 (SIRT2), SIRT2 (gene 22933) (UniProt Q8IXJ6). Description: NVS_ENZ_hSIRT2: NovaScreen (NVS) Enzymatic Assay for human Sirtuin 2 (SIRT2) (AID 2283217). In short, it runs like this:
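Single-point duplicate screen at 25 uM, then concentration-response (max 50 uM) for chemicals passing threshold. Enzyme activity of recombinant human SIRT2 measured after 1 hr by fluorescence with mobility-shift separation of product; DMSO baseline.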

Test [9] addresses human Vascular Endothelial Growth Factor Receptor 1 (VEGFR1), FLT1 (gene 2321) (UniProt P17948). Description: NVS_ENZ_hVEGFR1: NovaScreen (NVS) Enzymatic Assay for human Vascular Endothelial Growth Factor Receptor 1 (VEGFR1) (AID 2283226). The procedure, abridged: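 Kinase activity of recombinant human VEGFR1 was read by fluorescence after electrophoretic separation of product from substrate, 1 h post-dosing; initial duplicate single-point testing at 25 uM, followed by concentration-series follow-up, with DMSO as baseline.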

For test [10], the target named is rabbit Imidazoline 2 Central (I2C), CKB (gene 100009085) (UniProt P00567). Description: NVS_ENZ_rabI2C: NovaScreen (NVS) Enzymatic Assay for rabbit Imidazoline 2 Central (I2C) (AID 2283228). In short, it runs like this:
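Rabbit brain membranes, cell-free; readout by filter-based scintillation counting 1.5 hours after dosing, loss of signal vs DMSO. Initial duplicate test at 25 uM, then concentration-response with 50 uM top concentration.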

For test [11], the target named is human Rho Associated Coiled-coil Containing Protein Kinase 1 (ROCK1), ROCK1 (gene 6093) (UniProt Q13464). Description: NVS_ENZ_hROCK1: NovaScreen (NVS) Enzymatic Assay for human Rho Associated Coiled-coil Containing Protein Kinase 1 (ROCK1) (AID 2283214). The procedure, abridged: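 Compounds first run in duplicate at 25 uM against recombinant human ROCK1, then followed in concentration series. Kinase activity was read 1 h post-dosing by fluorescence with mobility-shift separation, as signal loss relative to DMSO.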
Sequence of human Rho Associated Coiled-coil Containing Protein Kinase 1 (ROCK1), ROCK1 (gene 6093) (Q13464 whole entry, looked up): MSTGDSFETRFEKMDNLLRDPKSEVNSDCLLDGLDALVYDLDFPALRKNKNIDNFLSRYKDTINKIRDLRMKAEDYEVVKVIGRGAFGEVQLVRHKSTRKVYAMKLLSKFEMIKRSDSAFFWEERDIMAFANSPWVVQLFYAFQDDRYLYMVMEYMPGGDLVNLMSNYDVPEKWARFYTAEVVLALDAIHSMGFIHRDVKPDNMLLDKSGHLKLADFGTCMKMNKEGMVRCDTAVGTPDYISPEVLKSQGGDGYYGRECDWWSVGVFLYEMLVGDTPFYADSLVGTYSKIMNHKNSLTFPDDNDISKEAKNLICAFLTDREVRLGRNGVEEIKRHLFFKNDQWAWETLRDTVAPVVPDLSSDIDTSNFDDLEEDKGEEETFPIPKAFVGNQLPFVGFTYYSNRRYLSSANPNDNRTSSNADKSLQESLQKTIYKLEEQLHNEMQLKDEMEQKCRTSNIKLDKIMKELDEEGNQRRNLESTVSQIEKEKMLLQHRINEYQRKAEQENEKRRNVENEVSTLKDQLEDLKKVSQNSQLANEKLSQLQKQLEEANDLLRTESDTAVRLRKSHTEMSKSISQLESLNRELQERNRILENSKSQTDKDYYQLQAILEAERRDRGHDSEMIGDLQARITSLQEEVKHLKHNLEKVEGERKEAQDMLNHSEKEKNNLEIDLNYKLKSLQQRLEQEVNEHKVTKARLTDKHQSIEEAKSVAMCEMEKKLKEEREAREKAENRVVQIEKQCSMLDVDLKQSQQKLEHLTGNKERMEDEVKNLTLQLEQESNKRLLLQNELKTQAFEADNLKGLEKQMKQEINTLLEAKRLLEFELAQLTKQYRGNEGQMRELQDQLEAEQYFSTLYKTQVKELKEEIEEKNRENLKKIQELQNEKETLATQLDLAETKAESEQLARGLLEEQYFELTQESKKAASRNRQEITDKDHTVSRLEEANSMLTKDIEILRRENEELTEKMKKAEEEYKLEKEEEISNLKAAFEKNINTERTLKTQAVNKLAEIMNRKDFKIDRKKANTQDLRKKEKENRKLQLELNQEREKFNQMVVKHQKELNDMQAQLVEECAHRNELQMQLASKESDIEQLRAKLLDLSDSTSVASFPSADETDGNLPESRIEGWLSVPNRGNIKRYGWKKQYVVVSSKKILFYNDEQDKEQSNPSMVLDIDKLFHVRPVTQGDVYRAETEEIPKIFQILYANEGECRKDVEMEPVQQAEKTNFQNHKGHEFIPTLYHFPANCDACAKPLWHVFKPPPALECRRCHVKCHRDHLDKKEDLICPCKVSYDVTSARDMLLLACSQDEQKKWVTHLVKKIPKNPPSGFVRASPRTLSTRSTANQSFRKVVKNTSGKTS

Results filed as inconclusive are left out. The source made the active and inactive calls. How the source made its calls: active means hit-call score of the fitted dose curve at least 0.9, where 1 is the maximum; inconclusive means response in the unintended direction; inactive means score below 0.9.

This is an account of results in PubChem BioAssay (EPA / NIEHS).

Sequence of human Vascular Endothelial Growth Factor Receptor 3 (VEGFR3), FLT4 (gene 2324) (P35916 whole entry, looked up): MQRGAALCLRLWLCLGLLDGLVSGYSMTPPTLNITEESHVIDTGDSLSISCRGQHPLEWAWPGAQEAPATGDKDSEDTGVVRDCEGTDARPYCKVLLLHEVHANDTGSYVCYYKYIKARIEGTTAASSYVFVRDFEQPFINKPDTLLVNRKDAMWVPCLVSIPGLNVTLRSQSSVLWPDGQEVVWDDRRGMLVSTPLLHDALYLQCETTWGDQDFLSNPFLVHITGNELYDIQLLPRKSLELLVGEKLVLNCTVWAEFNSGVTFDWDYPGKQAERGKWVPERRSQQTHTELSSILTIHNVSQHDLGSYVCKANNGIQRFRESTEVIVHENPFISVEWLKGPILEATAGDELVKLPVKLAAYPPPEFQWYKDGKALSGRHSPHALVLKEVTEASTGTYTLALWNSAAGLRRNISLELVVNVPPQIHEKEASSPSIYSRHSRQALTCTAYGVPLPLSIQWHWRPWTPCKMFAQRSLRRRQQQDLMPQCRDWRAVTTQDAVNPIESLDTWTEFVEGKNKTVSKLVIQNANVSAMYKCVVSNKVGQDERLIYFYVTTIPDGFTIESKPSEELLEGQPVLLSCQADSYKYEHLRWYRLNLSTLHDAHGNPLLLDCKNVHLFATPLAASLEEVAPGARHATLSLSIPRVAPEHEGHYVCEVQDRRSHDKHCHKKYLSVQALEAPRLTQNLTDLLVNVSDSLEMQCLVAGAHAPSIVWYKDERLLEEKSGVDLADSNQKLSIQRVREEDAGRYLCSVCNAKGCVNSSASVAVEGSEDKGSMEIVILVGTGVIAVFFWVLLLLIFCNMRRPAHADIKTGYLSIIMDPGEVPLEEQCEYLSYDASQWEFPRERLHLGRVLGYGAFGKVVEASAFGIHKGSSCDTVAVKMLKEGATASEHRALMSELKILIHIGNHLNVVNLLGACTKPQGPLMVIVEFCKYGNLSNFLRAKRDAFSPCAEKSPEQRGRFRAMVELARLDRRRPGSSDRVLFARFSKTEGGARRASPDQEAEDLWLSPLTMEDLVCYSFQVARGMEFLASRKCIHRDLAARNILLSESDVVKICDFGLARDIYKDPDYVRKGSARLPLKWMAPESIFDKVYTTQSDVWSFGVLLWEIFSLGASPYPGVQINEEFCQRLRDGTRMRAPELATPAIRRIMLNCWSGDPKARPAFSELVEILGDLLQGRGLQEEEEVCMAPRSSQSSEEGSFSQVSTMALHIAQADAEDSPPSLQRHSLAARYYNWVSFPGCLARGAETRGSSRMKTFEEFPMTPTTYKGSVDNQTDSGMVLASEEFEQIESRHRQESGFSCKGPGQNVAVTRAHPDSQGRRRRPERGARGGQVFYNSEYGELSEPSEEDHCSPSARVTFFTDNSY
Sequence of human Raf-1 Proto-Oncogene, serine/threonine Kinase (RAF1), RAF1 (gene 5894) (P04049 whole entry, looked up): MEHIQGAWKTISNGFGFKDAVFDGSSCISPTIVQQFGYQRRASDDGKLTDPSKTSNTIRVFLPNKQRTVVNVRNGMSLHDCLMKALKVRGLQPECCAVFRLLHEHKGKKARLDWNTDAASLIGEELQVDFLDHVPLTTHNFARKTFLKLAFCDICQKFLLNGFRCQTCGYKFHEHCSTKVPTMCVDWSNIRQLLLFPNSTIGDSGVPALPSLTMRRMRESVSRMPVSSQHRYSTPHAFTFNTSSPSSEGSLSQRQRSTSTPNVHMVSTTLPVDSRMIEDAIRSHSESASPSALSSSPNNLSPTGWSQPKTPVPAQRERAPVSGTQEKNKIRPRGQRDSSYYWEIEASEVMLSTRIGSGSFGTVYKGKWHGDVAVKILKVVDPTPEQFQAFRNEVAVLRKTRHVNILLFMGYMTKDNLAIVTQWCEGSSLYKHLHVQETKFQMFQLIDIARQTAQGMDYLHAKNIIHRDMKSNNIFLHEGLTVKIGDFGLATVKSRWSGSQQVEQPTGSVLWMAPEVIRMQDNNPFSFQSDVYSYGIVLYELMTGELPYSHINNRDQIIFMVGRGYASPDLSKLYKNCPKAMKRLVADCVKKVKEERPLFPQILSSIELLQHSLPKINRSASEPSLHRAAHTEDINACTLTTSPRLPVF
Sequence of human Sirtuin 1 (SIRT1), SIRT1 (gene 23411) (Q96EB6 whole entry, looked up): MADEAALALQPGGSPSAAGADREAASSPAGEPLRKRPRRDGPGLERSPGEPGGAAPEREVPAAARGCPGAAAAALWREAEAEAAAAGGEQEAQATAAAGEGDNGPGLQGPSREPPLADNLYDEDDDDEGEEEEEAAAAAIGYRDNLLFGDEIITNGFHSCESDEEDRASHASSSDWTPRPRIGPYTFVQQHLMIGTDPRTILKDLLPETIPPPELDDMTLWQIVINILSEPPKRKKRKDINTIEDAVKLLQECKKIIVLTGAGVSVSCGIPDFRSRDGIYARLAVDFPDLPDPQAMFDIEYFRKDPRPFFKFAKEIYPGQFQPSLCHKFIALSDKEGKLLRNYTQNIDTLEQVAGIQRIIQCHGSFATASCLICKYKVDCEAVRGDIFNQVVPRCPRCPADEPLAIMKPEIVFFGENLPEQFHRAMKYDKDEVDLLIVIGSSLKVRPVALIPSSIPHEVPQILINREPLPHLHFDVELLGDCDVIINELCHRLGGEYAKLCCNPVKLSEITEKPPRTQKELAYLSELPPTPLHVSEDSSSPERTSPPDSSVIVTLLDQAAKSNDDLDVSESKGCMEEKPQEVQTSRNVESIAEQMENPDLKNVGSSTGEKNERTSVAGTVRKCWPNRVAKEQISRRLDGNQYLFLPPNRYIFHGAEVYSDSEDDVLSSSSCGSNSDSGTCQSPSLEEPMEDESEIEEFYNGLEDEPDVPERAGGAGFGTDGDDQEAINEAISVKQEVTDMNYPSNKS
Sequence of human Sirtuin 2 (SIRT2), SIRT2 (gene 22933) (Q8IXJ6 whole entry, looked up): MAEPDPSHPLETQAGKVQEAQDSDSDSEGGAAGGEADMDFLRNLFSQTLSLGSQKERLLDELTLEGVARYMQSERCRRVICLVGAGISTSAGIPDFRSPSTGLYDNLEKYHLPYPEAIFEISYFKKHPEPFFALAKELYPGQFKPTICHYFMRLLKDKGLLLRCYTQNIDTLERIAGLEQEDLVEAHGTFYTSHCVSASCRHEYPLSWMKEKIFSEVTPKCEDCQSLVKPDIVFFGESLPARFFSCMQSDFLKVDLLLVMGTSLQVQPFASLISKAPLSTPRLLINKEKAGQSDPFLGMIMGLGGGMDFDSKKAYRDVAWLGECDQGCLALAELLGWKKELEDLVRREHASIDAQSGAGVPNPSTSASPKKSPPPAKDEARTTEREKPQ
Sequence of rabbit Imidazoline 2 Central (I2C), CKB (gene 100009085) (P00567 whole entry, looked up): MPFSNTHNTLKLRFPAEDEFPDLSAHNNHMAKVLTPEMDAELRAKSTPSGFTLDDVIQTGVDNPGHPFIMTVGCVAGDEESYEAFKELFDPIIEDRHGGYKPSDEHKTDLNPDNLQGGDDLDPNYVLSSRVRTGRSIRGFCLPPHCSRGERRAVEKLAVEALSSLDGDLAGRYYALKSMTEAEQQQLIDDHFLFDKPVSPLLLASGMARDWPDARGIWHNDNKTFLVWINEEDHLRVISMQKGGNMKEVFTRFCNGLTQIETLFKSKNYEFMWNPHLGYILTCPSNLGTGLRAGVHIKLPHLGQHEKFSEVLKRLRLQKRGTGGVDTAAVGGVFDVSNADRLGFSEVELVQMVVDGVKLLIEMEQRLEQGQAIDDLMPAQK

Turning to `CCNS(=O)(=O)C(F)(F)C(F)(F)C(F)(F)C(F)(F)C(F)(F)C(F)(F)C(F)(F)C(F)(F)F`, the compound was classed as inactive in test [1], in [2], in test [3], in test [4] and in test [5].
Consider `CCN(CC)N=O`, for which the result in [6], in [7], in test [8] and in [9] was inactive.
Take `Oc1ccc2ccc3cccc4ccc1c2c34`: the concentration at half-maximal activity (AC50) (as a rule, the midpoint of the concentration-response curve, whichever way the signal moves) in [6] is 16.5 µM (active).
Take `Clc1ccc(C(c2ccc(Cl)cc2)C(Cl)(Cl)Cl)cc1`: the half-maximal activity concentration (AC50) in test [2] was 25 µM (active).
`CN(C)c1ccc(C(=O)c2ccc(N(C)C)cc2)cc1`: the call in test [10] was inactive.
With `CCCCCCCCOC(=O)c1ccc(C(=O)OCCCCCCCC)c(C(=O)OCCCCCCCC)c1`, the call in test [11] was inactive.
The same measure, in the same setting: in the case of `CS(=O)(=O)NC(=O)c1cc(Oc2ccc(C(F)(F)F)cc2Cl)ccc1[N+](=O)[O-]` it was “inactive”.
With `N#CC(Br)Br`, the result in test [7] was inactive.
In the case of `C[C@]12C=CC3=C4CCC(=O)C=C4CC[C@H]3[C@@H]1CC[C@@H]2O`, in test [7], the compound was called inactive.
Regarding `Cc1ccc(N=C=O)cc1N=C=O`, in test [8], the half-maximal activity concentration (AC50) was 25 µM (active).
For `CCOC(=O)[C@]1(c2ccccc2)Oc2ccccc2[C@@H]1N`, the compound was classed as inactive in test [5].
Take `COc1cc(C=O)cc2c1[C@H](COC(N)=O)[C@]1(OC(C)=O)ON2C[C@H]2[C@@H]1N2C(C)=O`: the compound was classed as inactive in [5].
